Experimental data as given in PubChem BioAssay (NCI).
About 79,000 compounds went through this panel and 15% of them were active in at least one assay; those are over-represented in the sample as a whole. Values without a mark were called inactive. Activity calls are given as the source filed them. Rule as the data show it: active = growth inhibition above about 70%; inactive = the rest.

How the values were obtained:
[1] = NCI Yeast Anticancer Drug Screen. Data for the rad50 strain (AID 155);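 also: 0% = growth of vehicle-only cultures of the same strain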; details: S. cerevisiae rad50 strain growth inhibition; at 50.0 µM; stronger effect = higher value
Procedure, shortened: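 Vehicle-treated cultures provide the reference for the growth inhibition reported for compound-exposed, repair-deficient yeast.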

[2] = NCI Yeast Anticancer Drug Screen. Data for the mec2-1 strain (AID 157); details: S. cerevisiae mec2-1 strain, at 50.0 µM, stronger effect = higher value
Procedure, shortened: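 mec2-1 yeast strain, carrying an alteration in DNA damage repair or cell cycle control, was exposed to compounds; growth inhibition was measured relative to vehicle-treated controls.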

[3] = NCI Yeast Anticancer Drug Screen. Data for the sgs1 mgt1 strain (AID 161);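 also: 0% = growth of cultures given vehicle only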; details: S. cerevisiae sgs1 mgt1 strain, at 50.0 µM, stronger effect = higher value
Procedure, shortened: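 Yeast cells carrying a defined DNA-repair defect were exposed to test compounds. Growth inhibition was measured relative to vehicle-treated controls.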

[4] = NCI Yeast Anticancer Drug Screen. Data for the cln2 rad14 strain (AID 165);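 also: 0% = growth equal to vehicle treated cultures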; details: S. cerevisiae cln2 rad14 strain, at 50.0 µM, stronger effect = higher value
Procedure, shortened: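 Yeast carrying cln2 and rad14 alterations (cell cycle control and DNA damage repair) were exposed to compounds. Growth inhibition was measured against vehicle-treated controls.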

[5] = NCI Yeast Anticancer Drug Screen. Data for the bub3 strain (AID 167); details: S. cerevisiae bub3 mutant strain, at 50.0 µM, stronger effect = higher value
Procedure, shortened: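 Mutant yeast screening strain plus compound; vehicle-treated cultures serve as the 0% inhibition reference.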

[6] = NCI Yeast Anticancer Drug Screen. Data for the mlh1 rad18 strain (AID 175); details: S. cerevisiae mlh1 rad18 strain growth inhibition; at 50.0 µM; stronger effect = higher value
Procedure, shortened: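 Growth inhibition of the yeast strain was measured after compound exposure and expressed relative to vehicle-treated controls. The strain carries defined defects in DNA damage repair.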

SMILES | growth inhibition [1] | growth inhibition [2] | growth inhibition [3] | growth inhibition [4] | growth inhibition [5] | growth inhibition [6]
CCCC(=O)Nc1ccc2c(ccn2COC)c1 | -37.2% | -2.2% | -2.05% | 8.7% | 8.45% | -18.2%
CC(C)=NC(C(=O)O)C(C)(C)S (stereo unspecified) | -17.6% | -15.2% | -18.1% | -12.3% | -62% | -17.1%
C1CCN=C(N2CCCCCC2)CC1 | -16.9% | -4.2% | -5.8% | -33% | 13.6% | -6.25%
CCOCC(=O)N[C@H]1CCc2cc(OC)c(OC)c(OC)c2-c2ccc(SC)c(=O)cc21 | 10.7% | 26.9% | 12.2% | -53.6% | -8.3% | 47.1%
S=C(Nc1ccccc1)NC1SNC(=Nc2ccccc2)N1c1ccccc1 (stereo unspecified) | 98.2% (active) | 99.4% (active) | 98.8% (active) | 99.3% (active) | 99.3% (active) | 99% (active)
O=C(/C=C\c1ccccc1Cl)/C=C/c1ccccc1Cl | 11.2% | 2.75% | -4.6% | -42.3% | -0.35% | 11.8%
Cc1cc2c(cc1C)NC1=C(N2)OC(c2ccc(Cl)cc2)C1=O (stereo unspecified) | 19.9% | 16.2% | 44.6% | 2% | 21.1% | 44.1%
CCCCOC(=O)c1ccc(NC(=O)CCC(C)Cl)cc1 (stereo unspecified) | -15.7% | 13.2% | -2.1% | -22.2% | 16.8% | 6.6%
CCOC(=O)Nc1nc(-c2ccc(Br)cc2)cs1 | -11.5% | -5.4% | -2.1% | -37.6% | 14.1% | -17.9%
O=C(CC(C(=O)O)S(=O)(=O)O)Nc1ccc(S(=O)(=O)c2ccc(NC(=O)CC(C(=O)O)S(=O)(=O)O)cc2)cc1 (stereo unspecified) | 2.45% | 4.55% | 2.55% | -5.55% | -7.9% | -11.3%
CCCCCCCCCC1OCC(COCC)O1 (stereo unspecified) | -2.6% | -9% | 7.5% | -17.4% | 14.8% | -7.15%
CC1(C=O)C(=O)CCC2(C)C3CC(=O)OC3CCC12 (stereo unspecified) | -35% | -10.1% | -10.8% | -20.3% | -17.7% | -27.1%
CCCCN=NNc1cn(C2OC(CO)C(O)C2O)c(=O)[nH]c1=O (stereo unspecified) | -22.4% | 0.9% | 4.85% | 13.3% | 10.8% | 21.8%
C(=C1c2c(ccc3ccccc23)Oc2ccc3ccccc3c21)c1ccccc1 | 14.3% | 10.6% | 12.3% | -30.1% | 1.65% | 14.3%
CNC(=O)c1ccccc1C(O)c1ccc(C)cc1 (stereo unspecified) | 7.65% | -6.3% | 17.6% | 23.4% | 37.6% | 20.6%
Cc1cc(N(CCC#N)CCC#N)ccc1/C=C(\N=[N+]=[N-])C(=O)NC(=O)COc1ccccc1 | 16.1% | -19.8% | 4.7% | 11.9% | -6.65% | -9.05%
N#CC(C#N)=CNc1ccccc1 | 5.4% | -8.95% | 7.5% | -20.9% | 9.7% | 4.6%
CN(C)CC1OCCc2ccccc21 (stereo unspecified) | 10.1% | 2.9% | 3.75% | 0.6% | 6.05% | 10%

SMILES | growth inhibition [1] | growth inhibition [2] | growth inhibition [3] | growth inhibition [4] | growth inhibition [5] | growth inhibition [6]
CCN=C1Nc2ccccc2-n2c(nn3nc4ccccc4c23)N1CC | -13.1% | -26.4% | -42% | -24.3% | -41% | -51.7%
CCOC(=O)/C=C/C(=O)N1CCN(C(=O)/C=C/C(=O)OCC)C(C)C1 (stereo unspecified) | -3.3% | -40.8% | -6.7% | 4.25% | -41.5% | -15.9%
O=C1c2ccccc2C(=O)N1Cc1ccccc1 | 3.55% | -16.9% | 6.6% | 27.4% | 0.45% | 6.7%
CC(C)Cc1ncnc2n[nH]nc12 | 1.65% | 8.5% | 35.5% | 35.4% | 20.4% | 17.8%
CNc1nc2c(C)ccc3nc(N(C)C)nc-3c2n1C | 0.6% | -22.2% | 4.4% | 16.4% | 20.1% | 14.8%
CN1N(c2ccccc2)C(=O)C2=NC=C(C(=O)c3ccccc3)C(=N)C21C (stereo unspecified) | 6.2% | -1.6% | 22.1% | 19.9% | 7.7% | 16.8%
S=c1[nH]c(=S)c2nnn(-c3ccccc3)c2[nH]1 | -47% | -38% | -31.5% | -25.9% | -47.9% | -34%
CCOC(=O)N1N=C(c2ccccc2)OC2(N3CCCC3)CCC(C(C)(C)C)CC12 (stereo unspecified) | 11.1% | 10.6% | 9.4% | -4.5% | -4.25% | 27.9%
COc1cccc(Oc2cccc[n+]2CC(C)=O)c1 | -57.5% | -10.3% | 3.75% | 8.4% | 0.3% | 1.15%
Cc1cc(Cl)cc(CN(C)Cn2c(=O)cc[nH]c2=O)c1O | 6.45% | -7.65% | 2.7% | -31.9% | 8.45% | 2.2%
COC(=O)N1C2c3ccccc3C(c3ccccc32)N1C(=O)OC | 6% | 21.5% | 11.3% | -54.8% | 32.8% | 33.8%
N#CCCN(CCC#N)c1ccc(C=O)cc1 | 20.3% | 8.05% | 17.2% | -4.25% | 26.6% | 13.6%
O=[N+]([O-])c1ccc(F)cc1C(F)(F)F | 19.1% | -17.4% | 32.4% | -10.2% | 0.2% | 43.5%
O=C(O)c1c(Br)c(Br)c(Br)c(Br)c1C(=O)Nc1cccc2c(O)cccc12 | 42.4% | 24.9% | 25.2% | 14.4% | 24.3% | 44.9%
COC(=O)c1cc(-c2ccc3ccccc3c2)[nH]c(=O)c1C#N | 34.4% | 35.2% | 65.6% | 46.9% | 23.2% | 67.3%
CCCCSCCC(=O)O | 18.4% | -3.05% | -22.2% | 3.95% | 5.95% | 5.85%
CCOC(=O)C[n+]1ccc(C(=O)OCC)cc1 | -7.1% | -15.2% | 0.05% | 2.3% | 11.1% | 3.5%
O=[N+]([O-])c1cccc(/C=[N+](\[O-])c2ccccc2)c1 | -3.45% | 8.2% | 13% | -38.6% | -16.9% | 0.6%
